Laboratory results taken from PubChem BioAssay.
Activity calls are given as the source filed them.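 Rule for the calls, unless noted: active = fluorescence slope after compound addition differing from the mean of all screened samples at 99.7% confidence, in either direction; inactive = the rest.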

Legend:
[1] = inhibitors of TNFa-induced NFkB p65 translocation, primary screen, imaging, HUVEC, MLSMR starter and 10KST1 sets (AID 438;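 active = inhibition above 20% together with a positive visual image hit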;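 note: compound added about 3h40 before a 20 min TNFalpha stimulation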;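 for inhibition: signal is the nuclear over cytoplasmic p65 intensity ratio per well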); conditions: HUVEC TNFa-induced p65 nuclear translocation; cell count: measured here: nuclei count (cytotoxicity indicator), at 2.08 µM; inhibition: at 2 µM, stronger effect = higher value, 0% TNFa-plus-vehicle, 100% no-TNFa wells
[2] = reduction of polyQ htt aggregates in cells – imaging, exon1htt(103Q)mCFP cells, high-content imaging, primary screen (AID 483;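 active = visual image review flags a hit and inhibition of aggregation exceeds 20%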;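 note: compound exposure lasted 3 days before fixation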;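 for nuclei count: percent of the per-plate median nuclei count of sample wells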); conditions: exon1htt(103Q)mCFP cell line, aggregate imaging, at 2 µM; inhibition of aggregation: stronger effect = higher value; nuclei count: measured here: cell count, toxicity
[3] = endothelial E-selectin expression blockers – imaging, HUVEC, immunofluorescence, MLSMR starter and 10KST1 sets, primary screen (AID 487;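 active = visually confirmed hit in the image check and inhibition above 20%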;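 for inhibition: signal is fraction of cell area covered by stained E-selectin grains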;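 for nuclei count: 100% = median nuclei count of all wells on the same plate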); conditions: HUVEC TNFalpha-induced E-selectin immunofluorescence imaging, at 2 µM; inhibition: stronger effect = higher value; nuclei count: measured here: cell number, toxicity
[4] = molecular target: Voltage-gated potassium channel subunit beta-2 (Rattus norvegicus) (UniProt P62483); assay: inhibitors of rat Kvbeta2 reductase activity – biochemical, NADPH fluorescence, primary screen (AID 622;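 active = fluorescence slope higher than the sample average by over 3 SD, cut at about -0.22 in these data, passing the limit was not always enough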;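 note: slope of raw intensity against log time taken from 70 to 1610 s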); conditions: recombinant KvBeta, 4-cyanobenzaldehyde reduction, at 10 µM, stronger effect = higher value
Sequence of Voltage-gated potassium channel subunit beta-2 (Rattus norvegicus) (P62483 whole entry, looked up): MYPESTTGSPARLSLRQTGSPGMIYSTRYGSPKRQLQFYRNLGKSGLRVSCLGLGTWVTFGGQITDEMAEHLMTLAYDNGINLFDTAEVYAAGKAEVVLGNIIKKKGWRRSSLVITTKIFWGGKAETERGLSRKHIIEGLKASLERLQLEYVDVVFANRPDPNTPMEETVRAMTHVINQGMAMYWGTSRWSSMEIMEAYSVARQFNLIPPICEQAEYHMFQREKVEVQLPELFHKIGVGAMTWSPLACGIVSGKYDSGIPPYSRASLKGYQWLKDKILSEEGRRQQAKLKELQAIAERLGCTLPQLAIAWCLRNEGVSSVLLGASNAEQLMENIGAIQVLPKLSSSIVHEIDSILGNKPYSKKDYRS

[5] = molecular target: Voltage-gated potassium channel subunit beta-2 (Rattus norvegicus) (UniProt P62483); assay: enhancers of rat Kvbeta2 NADPH turnover – biochemical, NADPH fluorescence, primary screen (AID 623;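 active = NADPH fluorescence slope more negative than the mean of all samples by about 3 SD, 99.7% confidence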;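 note: fluorescence intensity change per second fitted from 20 to 320 s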); conditions: Recombinant KvBeta, NADPH fluorescence decrease slope, 10 min; at 10 µM; stronger effect = lower value
[6] = molecular target: Alpha-2C adrenergic receptor (Homo sapiens) (UniProt P18825); assay: compounds altering alpha2C-coupled GIRK flux – cell-based, HEK293 alpha2C/GIRK1/2, thallium flux, primary screen (AID 624); conditions: thallium flux BTC fluorescence, at 10 µM, actives lie on both sides;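 note: slope of fluorescence ratio to pre-addition baseline per second over 15 to 24 s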
Sequence of Alpha-2C adrenergic receptor (Homo sapiens) (P18825 whole entry, looked up): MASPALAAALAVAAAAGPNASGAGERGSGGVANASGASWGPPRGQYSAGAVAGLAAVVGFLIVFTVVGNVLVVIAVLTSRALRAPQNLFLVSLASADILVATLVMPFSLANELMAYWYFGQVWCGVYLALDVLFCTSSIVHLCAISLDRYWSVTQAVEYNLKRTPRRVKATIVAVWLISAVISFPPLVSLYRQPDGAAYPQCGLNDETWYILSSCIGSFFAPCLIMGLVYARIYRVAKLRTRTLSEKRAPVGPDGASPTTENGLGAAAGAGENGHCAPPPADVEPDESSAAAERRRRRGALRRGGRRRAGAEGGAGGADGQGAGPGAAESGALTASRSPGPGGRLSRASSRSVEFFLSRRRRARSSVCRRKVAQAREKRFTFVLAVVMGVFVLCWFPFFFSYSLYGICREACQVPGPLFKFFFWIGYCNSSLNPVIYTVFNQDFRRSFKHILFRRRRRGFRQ

[7] = blockers of RIG-like receptor reporter activation – cell-based, Sendai virus stimulus, luciferase, 10K MLSCN set, TLR/RLR signaling modifier project, primary screen (AID 602276;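 active = inhibition at or above 50% at 10 µM; inactive = inhibition below 50%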;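 note: firefly luciferase from ISG56 promoter only with Renilla not read in this screen; 0% = Sendai virus plus DMSO and 100% = medium plus DMSO without virus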); conditions: HEK293 RL24 IRF3 luciferase reporter, at 10 µM, stronger effect = higher value
[8] = TLR3 IRF3 reporter activation blockers – cell-based, poly I:C stimulus, luciferase, 10K MLSCN set, primary screen (AID 602277;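 active = inhibition of the reporter signal at or above 50%; inactive = inhibition below 50%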); conditions: HEK293-TLR3 RL24 IRF3 luciferase reporter, at 10 µM, stronger effect = higher value

Row | Structure (SMILES) | cell count [1] | inhibition [1] | inhibition of aggregation [2] | nuclei count [2] [%] | inhibition [3] | nuclei count [3] [%] | fluorescence slope [4] | NADPH fluorescence slope [5] | slope [6] | inhibition [7] | inhibition [8]
1 | CCOC(=O)N1CCN(S(=O)(=O)c2cc(Cl)ccc2Cl)CC1 | 357 | 5.2% (inactive) | 29.4% (inactive) | 95.3 | -221% (inactive) | 106 | -0.62 (inactive) | -2.7e-05 (inactive) | 0.00556 (inactive) | 14.8% (inactive) | 18.5% (inactive)
2 | CCCC(=O)C1=C(N(C)c2ccccc2)CC(C)(C)C(C(=O)OC)C1=O (centres undefined) | 429 | -0.3% (inactive) | 3.6% (inactive) | 92.5 | -8.2% (inactive) | 121 | -0.445 (inactive) | -7.2e-06 (inactive) | 0.00268 (inactive) | 9.63% (inactive) | 33.4% (inactive)
3 | CC1CCc2nn(CC(=O)NCCN3CCCCC3C)cc2C1 (centres undefined) | 621 | 12% (inactive) | -27.1% (inactive) | 106 | -11.5% (inactive) | 108 | -0.62 (inactive) | 6.4e-06 (inactive) | 0.00605 (inactive) | 7.09% (inactive) | 33.8% (inactive)
4 | CCOc1cc(-c2nc(-c3ccc(C)nc3OCC)no2)cc(OCC)c1OCC | 612 | 0% (inactive) | 32.3% (inactive) | 79.5 | -56.3% (inactive) | 117 | -0.601 (inactive) | -1.4e-05 (inactive) | 0.00309 (inactive) | -10.9% (inactive) | -40.1% (inactive)
5 | CCOC(=O)CN1CC23C=CC(O2)C(C(=O)Nc2ccc(OCC)cc2)C3C1=O (centres undefined) | 615 | 0.7% (inactive) | -10.5% (inactive) | 112 | -5.7% (inactive) | 106 | -0.517 (inactive) | -1.3e-05 (inactive) | 0.00673 (inactive) | 7.04% (inactive) | 15.5% (inactive)
6 | O=C(CSc1ncccn1)NCc1ccccc1 | 362 | 2.5% (inactive) | 12.3% (inactive) | 103 | 36.4% (inactive) | 120 | -0.531 (inactive) | 3.2e-05 (inactive) | 0.00529 (inactive) | -29.7% (inactive) | -47.8% (inactive)
7 | CCCCOC(=O)c1[nH]c2c(c1C)C(=O)CC(c1cc(OC)c(OC)c(OC)c1)C2 (centres undefined) | 546 | -1.7% (inactive) | 18.4% (inactive) | 79.6 | -7.4% (inactive) | 104 | -0.57 (inactive) | -2.8e-05 (inactive) | 0.00591 (inactive) | 7.86% (inactive) | -20.9% (inactive)
8 | Cc1nc2ccccc2c2oc(C(=O)NCCCN3CCCC3=O)cc12 | 472 | 1.3% (inactive) | -37.4% (inactive) | 76 | -36.2% (inactive) | 106 | -0.527 (inactive) | -2e-05 (inactive) | 0.00837 (inactive) | 10.3% (inactive) | 7.6% (inactive)
9 | Cc1ccccc1-c1nc(Cc2ccccc2)no1 | 434 | -9.1% (inactive) | 12.9% (inactive) | 87.9 | 31.1% (inactive) | 93.2 | -0.341 (inactive) | -3.8e-05 (inactive) | 0.00721 (inactive) | -43.9% (inactive) | -184% (inactive)
